Bioassay records (PubChem)
Rtt109 HAT inh: inhibitors of C. albicans Rtt109/Vps75 HAT, primary screen, biochemical, ThioGlo CoA-SH fluorescence, plate reader. AID 540336, 2011. inhibition, % at 34.9 µM. Histone acetyltransferase RTT109 (Candida albicans (strain SC5314 / ATCC MYA-2876)), …. actives 0.16% (n = 330,000). purified Rtt109/Vps75, 4 h;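 active means inhibition of at least 50% in every replicate; inconclusive means best replicate reaches 50% inhibition but some replicates fall short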
Target sequence (Q5AAJ8 whole entry, looked up): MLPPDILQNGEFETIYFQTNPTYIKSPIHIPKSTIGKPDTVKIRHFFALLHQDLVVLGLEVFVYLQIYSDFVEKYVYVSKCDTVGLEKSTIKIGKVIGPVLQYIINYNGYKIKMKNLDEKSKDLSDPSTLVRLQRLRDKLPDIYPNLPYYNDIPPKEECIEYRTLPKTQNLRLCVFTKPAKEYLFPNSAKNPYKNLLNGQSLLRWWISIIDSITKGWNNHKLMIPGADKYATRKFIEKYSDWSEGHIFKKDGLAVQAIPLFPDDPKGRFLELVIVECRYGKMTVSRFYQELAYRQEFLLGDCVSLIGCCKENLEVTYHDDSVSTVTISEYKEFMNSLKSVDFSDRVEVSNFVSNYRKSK
Rce1 inh: yeast Rce1p protease inhibitors, primary screen, biochemical, fluorescence, cell-free homogeneous. CAAX prenyl protease 2 (Saccharomyces cerevisiae (strain ATCC 204508 / S288c)), Q03530. yeast membranes, quenched prenylated peptide cleavage fluorescence. calls only. actives 0.27% (n = 290,000). AID 2563, 2010;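 active means fall in fluorescence gain of 50% or more versus controls, with final raw signal at or below 3038400; inconclusive means same 50% fall but final raw signal above 3038400; inactive means fall in fluorescence gain under 50%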;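 further: plate controls were neutral control wells for no effect and wells lacking membranes for full effect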
Target sequence (Q03530 whole entry, looked up): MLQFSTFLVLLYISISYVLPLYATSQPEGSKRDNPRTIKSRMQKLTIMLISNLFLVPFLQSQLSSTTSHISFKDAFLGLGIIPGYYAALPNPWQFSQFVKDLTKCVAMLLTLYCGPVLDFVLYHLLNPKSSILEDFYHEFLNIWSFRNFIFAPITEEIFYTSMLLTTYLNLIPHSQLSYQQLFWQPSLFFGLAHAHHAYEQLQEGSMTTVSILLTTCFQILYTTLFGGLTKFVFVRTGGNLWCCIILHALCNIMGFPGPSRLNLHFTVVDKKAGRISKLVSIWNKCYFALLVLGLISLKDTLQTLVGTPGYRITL
Efflux pump mplx: inhibitors of Candida efflux pumps in yeast, primary screen, S. cerevisiae, Nile Red, multiplex | inhibition, % at 10 µM | actives 0.44% (n = 330,000) | S. cerevisiae Candida pump triplex;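 active means plate passing quality check with inhibition over a set limit, or well fluorescence over plate mean plus 4 SD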;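 further: Nile Red retained in pooled yeast measured as flow cytometry median fluorescence; 0% = buffer negative control and 100% = Enniatin B positive control; higher means more Nile Red kept so more efflux inhibition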
GRK2 aptamer HTS: compounds blocking aptamer binding on GRK2 – biochemical, human GRK2, bead flow cytometry, HTS, primary screen; Beta-adrenergic receptor kinase 1 (Homo sapiens), P25098; FAM-aptamer displacement from GRK2; inhibition of aptamer binding, % at 10 µM; actives 0.59% (n = 330,000); AID 488847, 2010;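 active means inhibition of aptamer binding above 40%, roughly 3 SD of noise, on plates passing a quality check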;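 further: median bead fluorescence of bound FAM aptamer so fluorescent compounds give negative values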
HDAC3 inhib: HDAC3 deacetylase inhibitors, primary screen, biochemical, fluorescence, cell-free homogeneous | actives 0.15% (n = 320,000) | inhibition, % at 8.3 µM | AID 2718, 2010 | Histone deacetylase 3 (Homo sapiens), O15379 | recombinant HDAC3, fluorogenic peptide/trypsin coupled; in the data active means inhibition above about 26%, passing the limit was not always enough; inconclusive means no clear call, values can overlap the other calls
ALR inh: inhibitors of human ALR sulfhydryl oxidase, primary screen, biochemical, H2O2 detection, HRP-luminol luminescence, single point | FAD-linked sulfhydryl oxidase ALR (Homo sapiens), P55789 | actives 3.8% (n = 290,000) | AID 485317, 2010 | purified ALR, DTT oxidation | inhibition, % (concentration not given with the values);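 active means mean replicate inhibition above about 79%, with every replicate also reaching it, limit read from the data; inconclusive means only one of the two criteria met; inactive means mean below limit and not every replicate reaching it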
Cmpd fluor yeast: compound fluorescence in yeast efflux pump counter-screen; shares compounds with Efflux pump mplx; S. cerevisiae AD/pABC3, flow cytometry; fluorescence ratio to DMSO, % at 10 µM; actives 4% (n = 1,700);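 active means fluorescence ratio to DMSO above its plate's cutoff, the plate mean ratio plus 5 SD, cut at about 210% in these data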;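 further: unstained yeast with no Nile Red so the signal is compound autofluorescence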
Mdr1 pump inh: inhibitors of Candida albicans Mdr1 efflux, confirmation, flow cytometry, singleplex, Cherry Pick1 set; inhibition, % at 10 µM; actives 1% (n = 1,700); shares compounds with Efflux pump mplx; S. cerevisiae AD/CaMDR1, Nile Red efflux; in the data active means inhibition above about 26%;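 further: 0% = DMSO vehicle and 100% = reference inhibitor; higher means more Nile Red retained so more efflux inhibition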
CaCdr2 efflux inh: inhibitors of Candida albicans Cdr2 efflux pump, confirmation, S. cerevisiae AD/CaCDR2, flow cytometry, cherry pick 1, singleplex | shares compounds with Efflux pump mplx | Nile Red retention | Nile Red retention ratio vs DMSO, % at 10 µM | actives 4% (n = 1,700) | AID 588520, 2011; in the data active means Nile Red retention ratio vs DMSO above about 190%;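 further: higher ratio means more blocking of Cdr2 efflux of the dye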
Cdr1 pump inh: inhibitors of Candida albicans Cdr1 efflux pump, confirmation, S. cerevisiae AD/CaCDR1, flow cytometry, cherry pick 1, singleplex | shares compounds with Efflux pump mplx | Nile Red efflux | inhibition, % at 10 µM | actives 1% (n = 1,700) | AID 588522, 2011;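 active means inhibition above the screen-wide mean plus twice its standard deviation, cut at about 32% in these data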
Active calls of the source: *; i = inactive; ? = inconclusive; nt = not tested or not shown. An excerpt weighted towards active compounds, which were near 4.5% of everything screened.

SMILES | Rtt109 HAT inh | Rce1 inh | Efflux pump mplx | GRK2 aptamer HTS | HDAC3 inhib | ALR inh | Cmpd fluor yeast | Mdr1 pump inh | CaCdr2 efflux inh | Cdr1 pump inh
O=C(COC(=O)c1ccc(S(=O)(=O)N2CCOCC2)cc1)Nc1ccccc1OC(F)F | 13.1 | nt | 0.0 | 2.0 | -8.6 | -6.3 | nt | nt | nt | nt
Cc1ccc(C2(c3ccccc3)NC(=O)N(CC(=O)NCc3ccccc3)C2=O)cc1C (centres undefined) | -4.9 | nt | 0.0 | 0.0 | nt | nt | nt | nt | nt | nt
COc1cc(/C=N/Nc2ncc(C(F)(F)F)cc2Cl)cc(OC)c1OC | nt | i | -0.1 | 0.0 | 4.9 | -8.6 | nt | nt | nt | nt
CCCCNC(=O)OCC(CC)NC(=O)OC(C)C (centres undefined) | -4.1 | i | 1.9* | 2.0 | 2.6 | -1.4 | 101.4 | 0.0 | 106.0 | 0.0
CCN(CC(=O)NCc1ccc(Cl)cc1)C(=O)CSCC(=O)Nc1cccc(C)c1 | -9.2 | i | -0.4 | 0.0 | -2.8 | -5.0 | nt | nt | nt | nt
CCCN(CC(=O)Nc1ccc(F)c(F)c1F)C(=O)CN1C(=O)NC2(CCCCC2)C1=O | 1.8 | nt | nt | nt | nt | nt | nt | nt | nt | nt
COc1ccccc1NC(=O)c1c(N=Cc2c(O)ccc3ccccc23)cnn1C | -1.0 | i | 0.4* | 5.0 | -1.1 | -24.4 | 110.0 | 0.8 | 102.9 | 0.1
Cc1cccc(C)c1-n1c(SCC(=O)N2CC(=O)Nc3ccccc32)nc2ccccc2c1=O | 10.1 | i | 8.2* | 10.0 | 1.7 | -8.1 | 101.7 | -0.2 | 124.8 | 94.6*
CC1(C)Cc2c(cnn2-c2ccc(F)cc2)C(NC(=O)c2cnccn2)C1 (centres undefined) | -3.6 | i | 6.2* | 1.0 | -0.8 | nt | 97.8 | -0.3 | 100.1 | 0.0
O=C(NCCCN1CCOCC1)c1cccc(S(=O)(=O)N2CCOCC2)c1 | -4.3 | nt | 105.7* | 0.0 | -2.7 | nt | 103.4 | -0.1 | 103.6 | 0.2
Cc1ccc(C(=O)CSc2nnc(-c3ccncc3)n2C)cc1 | -7.1 | i | 0.0 | 1.0 | ? | 33.8 | nt | nt | nt | nt
COc1cccc(-c2nc(CS(=O)(=O)CC(=O)N3CCCCC3)c(C)o2)c1 | -3.4 | i | 0.0 | 1.0 | -0.1 | -6.9 | nt | nt | nt | nt
CCC(=O)Nc1cc(OC)cc(OC)c1 | -4.8 | i | 0.1 | 5.0 | -7.9 | -1.5 | nt | nt | nt | nt
CC1CCc2c(cnc3ncnn23)C1 (centres undefined) | -3.3 | i | -0.2 | 0.0 | -4.7 | -0.3 | nt | nt | nt | nt
C[C@H](CO)N1C[C@H](C)[C@@H](CN(C)Cc2ccc3c(c2)OCO3)Oc2ccc(NS(C)(=O)=O)cc2C1=O | 2.7 | nt | -0.2 | 5.0 | 0.5 | -4.2 | nt | nt | nt | nt
O=C(Nc1ccc([N+](=O)[O-])cc1)c1ccccc1F | -1.8 | i | -0.1 | 0.0 | 6.2 | -4.7 | nt | nt | nt | nt
Cc1cccc(-c2nc(S(=O)(=O)c3ccc(F)cc3)c(NCCCN3CCOCC3)o2)c1 | -12.5 | i | 7.4* | 0.0 | 8.6 | 6.3 | 93.7 | -0.2 | 90.9 | -0.1
COc1cc(/C=C(\C#N)C(=O)Nc2cccc3ncccc23)cc(OC)c1OC | -4.8 | i | 3.4* | 0.0 | -6.3 | -13.6 | 98.3 | -0.2 | 118.0 | 0.0
OC1CCC(Nc2ncnc3sccc23)CC1 (centres undefined) | -21.8 | i | 0.3 | 1.0 | -6.5 | -3.3 | nt | nt | nt | nt
Cc1cc2c(cc1S(=O)(=O)Nc1ccc(OC(F)(F)F)cc1)OCC(=O)N2 | 4.8 | i | 0.4 | 0.0 | nt | -17.1 | nt | nt | nt | nt
COc1cc(N)ccc1Cc1ccc(N)cc1OC | 4.7 | i | 0.5* | 0.0 | -2.3 | 96.6* | 101.1 | -0.2 | 114.4 | 0.0
Cn1cc(Br)c(C(=O)Nc2sc3c(c2C(N)=O)CCC3)n1 | -9.6 | i | 0.1 | 1.0 | 7.1 | -5.6 | 100.2 | -0.2 | 93.0 | -0.1
CCOC(=O)c1ccc(-c2cc(C)no2)[nH]1 | -15.9 | i | 6.5* | 0.0 | 0.1 | -1.7 | 105.8 | 0.0 | 107.2 | 0.0
Cc1cc(NS(=O)(=O)c2ccc(NC(=O)CCN3C(=O)c4ccccc4C3=O)cc2)no1 | -17.2 | i | 0.9* | 5.0 | -4.5 | -2.9 | 98.6 | -0.3 | 99.3 | 0.1
O=c1c2cc(N3CCOCC3)ccc2[nH]c(=S)n1CCCN1CCCC1 | -96.2 | i | 0.1 | 0.0 | 4.2 | -18.7 | nt | nt | nt | nt
SMILES | Rtt109 HAT inh | Rce1 inh | Efflux pump mplx | GRK2 aptamer HTS | HDAC3 inhib | ALR inh | Cmpd fluor yeast | Mdr1 pump inh | CaCdr2 efflux inh | Cdr1 pump inh
O=C(CSc1nnc(-c2ccncc2)n1CC1CCCO1)Nc1ccccc1Cl (centres undefined) | 0.3 | i | 0.5* | 3.0 | -1.7 | 7.3 | 99.0 | 0.0 | 107.2 | -0.1
OCCN=C1CCCc2c1[nH]c1ccc(Cl)cc21 | 16.4 | i | 0.6* | 0.0 | -4.2 | 17.8 | 100.2 | 0.1 | 103.6 | 0.0
O=C(NC(=S)N1CCN(Cc2ccc3c(c2)OCO3)CC1)c1ccc(Cl)cc1 | -3.8 | i | 27.7* | 0.0 | 3.7 | 2.9 | 103.4 | -0.1 | 110.3 | 0.1
COc1ccc(C(=O)COC(=O)c2ccc(OC)c(OC)c2)cc1OC | 1.4 | i | 0.0 | 0.0 | 4.2 | 28.5 | nt | nt | nt | nt
Cc1ccc(CNC(=O)CCCCCNC(=O)N2CCn3c2nc2ccccc23)cc1 | -2.4 | i | 0.1 | 0.0 | -0.1 | 2.7 | nt | nt | nt | nt
O=C(CCC1CCCCC1)NNC(=O)NC12CC3CC(CC(C3)C1)C2 | 17.3 | i | 0.7* | 2.0 | 3.2 | 4.6 | 98.2 | -0.4 | 87.3 | -0.1
COC(=O)C1=C(C)NC2=C(C(=O)CCC2)C1c1ccsc1 (centres undefined) | nt | i | nt | nt | nt | nt | nt | nt | nt | nt
